The supplement of paper PMC6555819

How the values were obtained:
Test in all cases: PBM binding z-score (relative to random genomic background probes); higher = stronger binding; sequences stand for … in GC…GCGATTGACAGCGTAGAATGAAGG
[1] = system: RARb homodimer (NR concentration 270 nM)
In short: (§1)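 Scanned fluorescence from custom Agilent 4×180K protein-binding microarrays was regression-normalized. Binding z-scores use random background probes as reference. Ligand-free nuclear receptor dimers were incubated on the arrays for 1 h and detected with antibodies against each partner (one per run).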

[2] = system: RARg:RXRa (NR concentration 270 nM, RXRa partner concentration 90 nM)
In short: as §1

[3] = system: RARg homodimer (NR concentration 270 nM)
In short: as §1

[4] = system: RXRa DBDmut IVT, anti-RXR (DBD mutation: RXRa K156A/R161A, NR concentration 90 nM)
In short: as §1

[5] = system: RXRa homodimer (NR concentration 180 nM)
In short: as §1

[6] = system: THRa:RXRa (NR concentration 90 nM, RXRa partner concentration 90 nM)
In short: as §1

[7] = system: THRa homodimer (NR concentration 90 nM)
In short: as §1

[8] = system: VDR homodimer (NR concentration 270 nM)
In short: as §1

Sequence | PBM binding z-score [1] | PBM binding z-score [2] | PBM binding z-score [3] | PBM binding z-score [4] | PBM binding z-score [5] | PBM binding z-score [6] | PBM binding z-score [7] | PBM binding z-score [8]
TTACCAAGATGAGCTGAGGTCGTTGATCCAACTC | 0.571 | 0.267 | -0.226 | 0.162 | 0.858 | 2.68 | 1.56 | 2.02
CCTGCTAGGTCACGGTCAGCTAATCTACAGTATG | 3.98 | 5.01 | 6.09 | 2.08 | 4.15 | 3.35 | 2.35 | 0.444
CCTACTGGGCAAAAGGTCATTGATTCCAATGCTC | 4.53 | 5.81 | 5.23 | 0.966 | 6.04 | 3.09 | 0.51 | 1.72
CCGACTGAGGCAAGGTTACCATAACGCACAGCCA | 1.01 | 0.557 | 0.458 | 0.18 | 0.97 | 1.26 | 0.413 | 0.118
CCGACTGGGGCAATGGTTACCATACTCAGTACGA | -0.241 | -0.0332 | 0.28 | -0.545 | 0.082 | -0.548 | -0.465 | -0.489
TAGCCTAGGTCAGATCGGGCCAGTAGACGCTATA | 1.76 | 2.74 | 3.37 | -0.78 | 1.2 | 3.76 | -0.385 | -0.53
CTTCCAAGGTCAAGGTCAGTGAAAGAGACTCGAA | 5.12 | 6.79 | 7.26 | 3.07 | 6.55 | 4.54 | 3.64 | 2.79
TGATATAGGTAAACAGGTGAAAGTCCGTAAGTTA | 0.629 | 0.44 | 0.407 | -0.121 | 0.613 | 0.68 | 0.366 | 0.301
ATCTCTAGGTAACAAGTTCAGTGTAAGAGAGGAC | 1.94 | 1.5 | 1.49 | 1.15 | 0.874 | 1.8 | 0.989 | 2.99
TCTTCTAGGTCAGTTGGTCAGCTAACGAGCTGCC | 3.05 | 3.26 | 4.08 | 1.65 | 1.62 | 2.19 | 1.58 | 0.514
CGTCAAAGTTCAACTAAGGTAACGAAAAGCACGC | 4.12 | 5.98 | 6.71 | 4.46 | 4.91 | 5.09 | 1.67 | 3.6
CGTCAAAGTTCAAGGTAGCGTAACAGAAAGCAGC | 3.9 | 5.41 | 6.34 | 4.38 | 4.84 | 2.19 | 0.191 | 3.11
CGAACTAGGTCATGGACAGGACAGTGAATAGTAA | 2.93 | 5.08 | 4.95 | 1.42 | 3.41 | 3.13 | 0.909 | 0.49
ACTAGCAGGCCAAGGGTCAGTCAAGATTAGTCCG | 3.52 | 3.02 | 2.76 | 0.119 | 2.52 | 1.75 | -0.147 | 0.29
AATACAGGGTCATCGTAGACCAGAGTACGCACAG | 3.31 | 5.66 | 5.19 | 3.73 | 6.72 | 3.67 | 1.24 | 4.03
CGTCCAAGGGCATAGGAGGTCAGTGAAGACAGAT | 3.72 | 3.42 | 3.68 | 1.44 | 2.65 | 4.64 | 0.738 | 2.25
CGTCCAAGGTCGTAGGAGGTCAGTGAAGACAGAT | 4.07 | 4.63 | 4.14 | 2.43 | 4.36 | 4.89 | 1.61 | 2.85
CGAACTAGGTCAAGGTCAGTGAATCTCCGCACGC | 4.79 | 5.23 | 6.17 | 2.29 | 4.11 | 3.86 | 3.15 | 2.14
CTCGAAAGGTCGTGCTCAGGTGAGTATACCAAAC | 2.75 | 5.07 | 3.86 | 2.05 | 4.63 | 4.17 | 1.08 | 1.2
TCATATAGGTAAAGGTGAAAGGCGAACGATATGA | 1.51 | 1.67 | 1.39 | 0.748 | 2.24 | 1.7 | -0.314 | -0.263
CCTACTGGGCCATCGGGTCATTGATATCAACGTT | 2.25 | 2.25 | 1.72 | -0.759 | 1.89 | 2.86 | 1.94 | 1.68
TCTTGTAGATCAACAGGAGATTAAGAAAGATCGA | -1.12 | -0.112 | -0.181 | 0.2 | 0.147 | -0.777 | -1.13 | -0.417
ATCGATAGGTCGACGAGGTGAGTATACACCGTTT | 0.959 | 1.8 | 1.82 | 0.0347 | 1.67 | 2.59 | 0.488 | 0.231
CCTAGCAGGCCAATCTGGTTCACTCAAGGCTTGA | 0.26 | -0.172 | -0.0939 | 0.398 | -0.304 | 1.38 | -0.212 | 0.42
CCGACTGGGCCACGAAAGGTCATTGATTCAGTGA | 4.83 | 4.59 | 4.35 | 0.758 | 4.99 | 3.87 | 0.668 | 1.78
GCTGATAGGTCAGGTTGGTCAGCTAACGGGTACG | 3.37 | 3.84 | 4.49 | 0.3 | 2.6 | 1.46 | -0.126 | 0.351
ATCTCTAGGTAAAGTTCAGAGAAAGATCGATAGA | 2.23 | 2.13 | 2.6 | 1.45 | 1.42 | 1.13 | -0.103 | 2.03
CGAACTAGGTCAAAGGTCAAAGTCGAGCCAACCA | 5.24 | 8.9 | 7.55 | 3.33 | 10.3 | 4.58 | 1.53 | 3.66
